Compound: Nc1ncnc2c1ncn2[C@@H]1O[C@H](COP(=O)(O)OP(=O)(O)OP(=O)(O)O)[C@@H](O)[C@H]1O [adenosine 5'-triphosphate]
Assay: log2 fold change of tryptic peptide abundance, ligand vs vehicle (limited proteolysis) (log2 ratio); higher = more trypsin-susceptible (destabilized)
Settings: ligand concentration: 5 mM; sample: E. coli desalted lysate; replicate design: treated before aliquoting
Description: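 HT-PELSA: desalted E. coli K-12 BW25113 lysate (with 12 mM MgCl2) incubated with 5 mM ATP (pH 7) or water for 30 min at 25 C, then a 4 min trypsin pulse at 22 C. Peptides were quantified by DIA-MS (4 replicates). Value is the peptide log2 fold change (treated/control); negative = stabilized. Scale: negative = ligand-stabilized region.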
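Further: lysate desalted by size exclusion to strip endogenous ATP, peptide intensities built from DIA-NN precursor signals, and peptides missing any value discarded before comparison.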

Sequence of UniProt P33643 (P33643 whole entry): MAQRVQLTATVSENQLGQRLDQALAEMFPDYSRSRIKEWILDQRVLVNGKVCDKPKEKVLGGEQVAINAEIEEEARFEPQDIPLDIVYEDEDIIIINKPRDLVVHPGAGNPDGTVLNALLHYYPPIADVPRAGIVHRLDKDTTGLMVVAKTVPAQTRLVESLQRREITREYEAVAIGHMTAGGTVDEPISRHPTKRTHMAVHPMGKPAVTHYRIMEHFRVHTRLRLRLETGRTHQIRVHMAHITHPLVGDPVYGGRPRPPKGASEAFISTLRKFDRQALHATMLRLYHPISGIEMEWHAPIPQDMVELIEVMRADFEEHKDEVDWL
Sequence of UniProt P23898 (P23898 whole entry): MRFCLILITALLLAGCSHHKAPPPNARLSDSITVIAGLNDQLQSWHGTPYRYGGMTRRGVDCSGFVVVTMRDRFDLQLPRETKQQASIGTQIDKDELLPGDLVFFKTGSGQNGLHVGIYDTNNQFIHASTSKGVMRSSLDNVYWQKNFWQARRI
Sequence of UniProt P76545 (P76545 whole entry): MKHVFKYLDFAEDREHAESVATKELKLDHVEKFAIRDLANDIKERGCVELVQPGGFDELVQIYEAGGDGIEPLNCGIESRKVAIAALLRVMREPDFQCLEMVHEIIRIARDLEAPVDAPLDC
Sequence of UniProt P07395 (P07395 whole entry): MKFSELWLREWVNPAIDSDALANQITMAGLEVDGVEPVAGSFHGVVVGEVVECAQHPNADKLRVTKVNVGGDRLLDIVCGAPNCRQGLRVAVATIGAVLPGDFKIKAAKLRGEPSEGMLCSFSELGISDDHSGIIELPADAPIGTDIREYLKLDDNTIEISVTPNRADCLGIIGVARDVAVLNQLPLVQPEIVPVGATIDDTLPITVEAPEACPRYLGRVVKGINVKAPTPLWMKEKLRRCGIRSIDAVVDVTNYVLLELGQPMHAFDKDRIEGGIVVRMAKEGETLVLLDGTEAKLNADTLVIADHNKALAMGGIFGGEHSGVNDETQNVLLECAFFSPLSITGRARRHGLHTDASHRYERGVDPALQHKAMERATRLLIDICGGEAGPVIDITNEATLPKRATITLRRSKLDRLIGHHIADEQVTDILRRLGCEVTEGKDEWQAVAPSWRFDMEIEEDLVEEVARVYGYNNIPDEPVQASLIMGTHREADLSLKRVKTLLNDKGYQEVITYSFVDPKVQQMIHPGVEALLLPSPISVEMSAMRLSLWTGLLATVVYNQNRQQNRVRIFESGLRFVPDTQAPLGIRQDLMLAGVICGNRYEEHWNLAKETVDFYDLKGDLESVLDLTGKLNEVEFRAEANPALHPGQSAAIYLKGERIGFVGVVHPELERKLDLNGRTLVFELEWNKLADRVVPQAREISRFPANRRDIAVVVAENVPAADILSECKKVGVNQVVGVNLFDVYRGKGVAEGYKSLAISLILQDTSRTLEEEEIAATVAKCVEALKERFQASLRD
Sequence of UniProt Q46851 (Q46851 whole entry): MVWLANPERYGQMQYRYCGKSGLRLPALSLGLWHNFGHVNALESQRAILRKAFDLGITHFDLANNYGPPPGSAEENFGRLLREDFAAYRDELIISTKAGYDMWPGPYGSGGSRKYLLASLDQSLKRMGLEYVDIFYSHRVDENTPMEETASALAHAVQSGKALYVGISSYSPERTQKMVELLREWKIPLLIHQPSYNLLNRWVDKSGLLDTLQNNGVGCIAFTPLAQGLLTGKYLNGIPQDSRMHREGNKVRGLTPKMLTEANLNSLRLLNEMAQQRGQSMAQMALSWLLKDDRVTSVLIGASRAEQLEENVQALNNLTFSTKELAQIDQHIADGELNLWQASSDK
Sequence of UniProt P08192 (P08192 whole entry): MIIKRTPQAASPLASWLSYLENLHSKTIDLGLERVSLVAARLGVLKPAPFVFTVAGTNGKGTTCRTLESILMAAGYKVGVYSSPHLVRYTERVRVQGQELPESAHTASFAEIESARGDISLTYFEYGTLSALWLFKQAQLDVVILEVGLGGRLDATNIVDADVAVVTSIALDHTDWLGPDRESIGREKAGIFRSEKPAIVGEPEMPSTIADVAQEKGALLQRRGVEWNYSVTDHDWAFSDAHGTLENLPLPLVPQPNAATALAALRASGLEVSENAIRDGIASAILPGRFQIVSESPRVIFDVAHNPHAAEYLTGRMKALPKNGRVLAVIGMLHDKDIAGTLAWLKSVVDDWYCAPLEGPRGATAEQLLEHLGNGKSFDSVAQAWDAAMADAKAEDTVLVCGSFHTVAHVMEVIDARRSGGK
Sequence of UniProt P39325 (P39325 whole entry): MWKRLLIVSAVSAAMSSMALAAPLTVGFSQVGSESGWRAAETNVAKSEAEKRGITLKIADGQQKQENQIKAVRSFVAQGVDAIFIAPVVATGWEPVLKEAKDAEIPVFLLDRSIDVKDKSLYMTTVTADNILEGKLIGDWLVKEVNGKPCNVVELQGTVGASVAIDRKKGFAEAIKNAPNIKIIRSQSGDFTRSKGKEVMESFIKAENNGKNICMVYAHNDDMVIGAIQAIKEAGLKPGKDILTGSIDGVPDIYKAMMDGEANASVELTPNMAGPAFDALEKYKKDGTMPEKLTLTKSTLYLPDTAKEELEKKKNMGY
Sequence of UniProt P31142 (P31142 whole entry): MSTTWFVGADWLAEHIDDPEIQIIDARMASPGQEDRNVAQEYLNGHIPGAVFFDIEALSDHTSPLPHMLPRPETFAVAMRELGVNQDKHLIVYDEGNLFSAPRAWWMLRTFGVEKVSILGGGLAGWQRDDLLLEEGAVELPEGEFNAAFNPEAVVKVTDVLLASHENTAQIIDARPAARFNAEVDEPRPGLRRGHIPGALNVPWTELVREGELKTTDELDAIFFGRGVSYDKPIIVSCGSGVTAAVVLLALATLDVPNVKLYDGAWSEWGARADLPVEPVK
Sequence of UniProt P24230 (P24230 whole entry): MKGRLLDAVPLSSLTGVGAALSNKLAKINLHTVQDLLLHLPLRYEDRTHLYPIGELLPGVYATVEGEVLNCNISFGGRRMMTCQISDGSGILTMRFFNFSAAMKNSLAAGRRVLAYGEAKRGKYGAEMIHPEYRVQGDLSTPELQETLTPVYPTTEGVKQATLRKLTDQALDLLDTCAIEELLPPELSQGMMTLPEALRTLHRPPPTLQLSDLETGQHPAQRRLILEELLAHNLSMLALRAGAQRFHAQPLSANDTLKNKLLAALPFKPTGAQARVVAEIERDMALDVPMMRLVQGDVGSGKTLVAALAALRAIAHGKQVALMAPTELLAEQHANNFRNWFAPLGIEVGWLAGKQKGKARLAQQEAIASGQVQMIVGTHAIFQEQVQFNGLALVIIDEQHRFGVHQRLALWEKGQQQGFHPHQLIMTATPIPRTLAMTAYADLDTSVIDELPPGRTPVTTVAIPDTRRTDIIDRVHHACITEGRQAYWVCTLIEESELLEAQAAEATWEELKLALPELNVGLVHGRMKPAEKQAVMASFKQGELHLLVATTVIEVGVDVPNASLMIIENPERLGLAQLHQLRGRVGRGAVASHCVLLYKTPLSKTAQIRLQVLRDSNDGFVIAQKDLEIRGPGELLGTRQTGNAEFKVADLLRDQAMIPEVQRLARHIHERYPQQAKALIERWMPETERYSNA
Sequence of UniProt P15081 (P15081 whole entry): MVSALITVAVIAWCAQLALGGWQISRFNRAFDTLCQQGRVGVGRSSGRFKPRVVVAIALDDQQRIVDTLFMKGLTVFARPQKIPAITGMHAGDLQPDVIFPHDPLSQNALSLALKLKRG
Sequence of UniProt P02925 (P02925 whole entry): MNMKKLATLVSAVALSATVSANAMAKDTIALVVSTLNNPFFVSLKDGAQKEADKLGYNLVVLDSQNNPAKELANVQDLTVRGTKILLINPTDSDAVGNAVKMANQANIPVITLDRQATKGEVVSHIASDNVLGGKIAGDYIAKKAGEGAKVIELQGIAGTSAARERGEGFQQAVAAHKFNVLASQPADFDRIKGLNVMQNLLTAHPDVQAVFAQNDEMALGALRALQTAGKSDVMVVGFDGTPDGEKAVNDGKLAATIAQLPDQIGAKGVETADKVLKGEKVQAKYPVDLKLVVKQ
Sequence of UniProt P24203 (P24203 whole entry): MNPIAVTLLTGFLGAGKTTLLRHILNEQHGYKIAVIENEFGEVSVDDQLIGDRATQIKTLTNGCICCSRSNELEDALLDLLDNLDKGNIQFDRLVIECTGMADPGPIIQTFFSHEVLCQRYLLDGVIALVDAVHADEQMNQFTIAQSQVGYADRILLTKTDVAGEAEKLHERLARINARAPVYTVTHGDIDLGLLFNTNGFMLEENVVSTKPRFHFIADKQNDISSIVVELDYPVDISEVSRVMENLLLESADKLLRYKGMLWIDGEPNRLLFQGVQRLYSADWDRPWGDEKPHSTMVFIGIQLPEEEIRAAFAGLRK
Sequence of UniProt P42593 (P42593 whole entry): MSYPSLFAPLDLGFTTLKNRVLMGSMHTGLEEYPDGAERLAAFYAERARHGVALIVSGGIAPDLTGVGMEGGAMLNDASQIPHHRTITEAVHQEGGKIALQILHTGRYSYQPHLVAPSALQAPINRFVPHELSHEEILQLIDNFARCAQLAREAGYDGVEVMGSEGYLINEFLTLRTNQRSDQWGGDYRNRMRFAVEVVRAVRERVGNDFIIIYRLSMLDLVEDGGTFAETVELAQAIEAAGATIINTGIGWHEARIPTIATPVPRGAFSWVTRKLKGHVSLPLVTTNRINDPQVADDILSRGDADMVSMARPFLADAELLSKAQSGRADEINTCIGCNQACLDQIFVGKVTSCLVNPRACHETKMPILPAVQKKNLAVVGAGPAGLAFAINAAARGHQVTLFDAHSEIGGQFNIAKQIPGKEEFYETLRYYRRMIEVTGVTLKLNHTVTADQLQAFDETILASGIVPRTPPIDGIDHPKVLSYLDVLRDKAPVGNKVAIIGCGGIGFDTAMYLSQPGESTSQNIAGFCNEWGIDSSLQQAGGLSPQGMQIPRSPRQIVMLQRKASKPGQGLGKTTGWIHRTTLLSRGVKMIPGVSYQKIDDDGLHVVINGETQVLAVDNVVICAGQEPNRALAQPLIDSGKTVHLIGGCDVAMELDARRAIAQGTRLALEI

Target	log2 fold change
UniProt P64610 (peptide sequence: IVTMSLKPQNILCHR, peptide start residue: 126)	-0.974
UniProt P76545 (peptide sequence: YLDFAEDREHAESVATK, peptide start residue: 7)	-2.38
UniProt P13458 (peptide sequence: NQPDGNLQVPR, peptide start residue: 103)	-0.895
UniProt P75838 (peptide sequence: GICGLPFTR, peptide start residue: 152)	-2.31
UniProt P37326 (peptide sequence: YNPAPDLADAMK, peptide start residue: 179)	-0.342
UniProt P24203 (peptide sequence: ILLTKTDVAGEAEKLHER, peptide start residue: 155)	1.26
UniProt P24182 (peptide sequence: LMGDKVSAIAAMKK, peptide start residue: 112)	-1.24
UniProt P45523 (peptide sequence: GTLIDGKEFDNSYTR, peptide start residue: 173)	0.527
UniProt P37691 (peptide sequence: MTSNLFGMQK, peptide start residue: 128)	0.503
UniProt P08192 (peptide sequence: FQIVSESPR, peptide start residue: 290)	-0.913
UniProt P77279 (peptide sequence: NIAELSGGEK, peptide start residue: 134)	-0.683
UniProt P77522 (peptide sequence: IMPTATNAR, peptide start residue: 392)	1.07
UniProt P33570 (peptide sequence: AGKEEAHGAPLGEEEVALAR, peptide start residue: 254)	-0.289
UniProt P31142 (peptide sequence: GHIPGALNVPWTELVR, peptide start residue: 194)	-0.763
UniProt P33643 (peptide sequence: IKEWILDQR, peptide start residue: 36)	-0.691
UniProt Q46851 (peptide sequence: YLNGIPQDSR, peptide start residue: 234)	-0.438
UniProt P23538 (peptide sequence: QVKIEDVPQEQR, peptide start residue: 278)	-2.56
UniProt P15031 (peptide sequence: TVFSVEAEIHPEPVSGRPMCLMR, peptide start residue: 233)	1.33
UniProt P00363 (peptide sequence: VSQAFWHEWR, peptide start residue: 291)	-0.722
UniProt P45522 (peptide sequence: TLVTLGMHPHQAQR, peptide start residue: 530)	0.604

Target	log2 fold change
UniProt P15081 (peptide sequence: AFDTLCQQGR, peptide start residue: 30)	-0.599
UniProt P39325 (peptide sequence: STLYLPDTAKEELEK, peptide start residue: 298)	-1.01
UniProt P23898 (peptide sequence: SSLDNVYWQK, peptide start residue: 137)	0.793
UniProt P77399 (peptide sequence: TQGNYPATER, peptide start residue: 240)	-0.418
UniProt P77536 (peptide sequence: MVDELGHWEEWRDR, peptide start residue: 41)	-0.517
UniProt P27298 (peptide sequence: DGDHYATLNTAQK, peptide start residue: 115)	1.13
UniProt P42593 (peptide sequence: MIEVTGVTLK, peptide start residue: 435)	-1.15
UniProt P76193 (peptide sequence: TGTPVKVINEPVKYSVEPNGMR, peptide start residue: 226)	-0.912
UniProt P25536 (peptide sequence: IVTGIEEQR, peptide start residue: 27)	-1.03
UniProt P00954 (peptide sequence: QHLELSR, peptide start residue: 152)	-0.982
UniProt P33030 (peptide sequence: TTPESEQALQR, peptide start residue: 157)	-0.316
UniProt P06966 (peptide sequence: ISHVSVSQWER, peptide start residue: 32)	-1
UniProt P0AF96 (peptide sequence: AHVTAETPK, peptide start residue: 26)	-0.321
UniProt P07395 (peptide sequence: GKGVAEGYK, peptide start residue: 746)	-0.76
UniProt P43329 (peptide sequence: IAEELKTEPGGCIGYK, peptide start residue: 142)	-2.41
UniProt P0AA37 (peptide sequence: LLLHAEMLTITHPAYGNSMTFK, peptide start residue: 193)	-0.465
UniProt P0AAB8 (peptide sequence: EQCDLLVCGHHHSFINR, peptide start residue: 102)	-0.697
UniProt P02925 (peptide sequence: IAGDYIAKK, peptide start residue: 136)	1.27
UniProt P24230 (peptide sequence: TLVAALAALR, peptide start residue: 303)	-1.21
UniProt P07862 (peptide sequence: AWTTLGCK, peptide start residue: 244)	-0.633

From the supplement of paper PMC12819154, “High-throughput peptide-centric local stability assay extends protein–ligand identification to membrane proteins, tissues and bacteria” (Nature Structural & Molecular Biology, 2025)
